In PubChem BioAssay (NCI):
Compounds without any hit were thinned out: in the full panel of roughly 79,000, 15% have a hit. Activity calls are given as the source filed them. Cut-off read from the data, not from the text of the source: active = growth inhibition above about 70%; inactive = the rest.

Tests used:
[1] = NCI Yeast Anticancer Drug Screen. Data for the rad50 strain (AID 155);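 note: 0% = growth of vehicle-only cultures of the same strain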; details: S. cerevisiae rad50 strain growth inhibition; at 50.0 µM; stronger effect = higher value
Outline: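 Genetically altered yeast (DNA repair pathway); compound treatment; growth inhibition vs vehicle ctrl.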

[2] = NCI Yeast Anticancer Drug Screen. Data for the mec2-1 strain (AID 157); details: S. cerevisiae mec2-1 strain, at 50.0 µM, stronger effect = higher value
Outline: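 mec2-1 yeast strain, carrying an alteration in DNA damage repair or cell cycle control, was exposed to compounds; growth inhibition was measured relative to vehicle-treated controls.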

[3] = NCI Yeast Anticancer Drug Screen. Data for the sgs1 mgt1 strain (AID 161);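 note: 0% = growth of cultures given vehicle only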; details: S. cerevisiae sgs1 mgt1 strain, at 50.0 µM, stronger effect = higher value
Outline: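 This yeast growth screen uses a strain with defined DNA-repair lesions; compound-treated growth is compared with vehicle-treated growth.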

[4] = NCI Yeast Anticancer Drug Screen. Data for the cln2 rad14 strain (AID 165);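 note: 0% = growth equal to vehicle treated cultures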; details: S. cerevisiae cln2 rad14 strain, at 50.0 µM, stronger effect = higher value
Outline: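 Yeast carrying cln2 and rad14 alterations (cell cycle control and DNA damage repair) were exposed to compounds. Growth inhibition was measured against vehicle-treated controls.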

[5] = NCI Yeast Anticancer Drug Screen. Data for the bub3 strain (AID 167); details: S. cerevisiae bub3 mutant strain, at 50.0 µM, stronger effect = higher value
Outline: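 Yeast carrying a defined mutation is treated with each compound, and growth is compared with that of vehicle-exposed cells to give inhibition.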

[6] = NCI Yeast Anticancer Drug Screen. Data for the mlh1 rad18 strain (AID 175); details: S. cerevisiae mlh1 rad18 strain growth inhibition; at 50.0 µM; stronger effect = higher value
Outline: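 Growth inhibition of the yeast strain was measured after compound exposure and expressed relative to vehicle-treated controls. The strain carries defined defects in DNA damage repair.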

Measured: growth inhibition

COc1ccc(CC#N)c(OCc2ccccc2)c1
inactive: [1] 2.35% | [2] 8.3% | [3] -10.2% | [4] 3.55% | [5] 1.8% | [6] -17.5%

Cc1c(CN(C)C)ccc2ccccc12
inactive: [1] -6% | [2] -6.05% | [3] 3.95% | [4] -34.4% | [5] 0.6% | [6] -8.95%

O=C(O)c1ccc(C(=O)O)c(C(=O)Nc2ccc3c(c2)C(=O)c2ccccc2-3)c1
inactive: [1] 41.9% | [2] -26.6% | [3] -2.15% | [4] -2.85% | [5] 9.7% | [6] 48.9%

COc1cccc(/C=N\N=C\c2cccc(OC)c2O)c1O
inactive: [1] 2.65% | [2] 2.7% | [3] -11.4% | [4] -7.05% | [5] 26.6% | [6] 33.9%

CC(=O)Nc1ccc(Cc2ccc(O)cc2)cc1
inactive: [1] 1.55% | [2] 6.65% | [3] -3.75% | [4] -31.1% | [5] -3.55% | [6] -1.45%

O=c1[nH]c2cc(Cl)ccc2nc1C1=C(O)c2ccccc2C1
inactive: [1] 32% | [2] 12.7% | [3] 23.6% | [4] 3.35% | [5] 6.7% | [6] 30.6%

COc1ccc2nc3cc(Cl)ccc3c(NCCNCC(C)(C)O)c2c1
inactive: [1] 23.4% | [2] 15.8% | [3] 18.5% | [4] 63.8% | [5] 27.1% | [6] 22.1%

NC(N)=NC(=O)c1ccc(N)cc1
inactive: [1] -13.6% | [2] -2.25% | [3] -0.1% | [4] -7.35% | [5] -3.4% | [6] 23.5%

Cc1ccc(Cl)cc1NC(=O)Oc1cc(C)c(Cl)c(C)c1
inactive: [1] 1% | [2] 8.2% | [3] -4.1% | [4] 6.85% | [5] 25.7% | [6] 4.35%

Cc1cc(C)nc(C)c1
inactive: [1] -22.2% | [2] -15.1% | [3] -14.2% | [4] -11.1% | [5] -3.4% | [6] 23.9%

CCCC(O)CN (stereo not drawn)
inactive: [1] -5.65% | [2] 18.2% | [3] -12.7% | [4] 9.4% | [5] -0.85% | [6] 24.9%

CC(C)=C1C(=O)C[C@]2(C)C[C@H]3O[C@]3(C)CC[C@@H]3O[C@@]3(C)CC[C@@H]12
inactive: [1] 0.3% | [2] -8.05% | [3] 12.6% | [4] 14.1% | [5] -1.65% | [6] -66.5%

Cc1cc2c(C)nn(Cc3ccccc3Cl)c2c(C#N)c1C
inactive: [1] 32.5% | [2] -1.6% | [3] 43% | [4] 23.9% | [5] 26.9% | [6] 44.4%

c1ccc(C2NC(c3ccccc3)c3c(ccc4ccccc34)O2)cc1 (stereo not drawn)
inactive: [1] 20.1% | [2] -2.1% | [3] 13.1% | [4] -19.9% | [5] -5.15% | [6] 20.6%

Cn1c(COC(=O)Nc2ccccc2)c(COC(=O)Nc2ccccc2)c2ccc3cc(Cl)c(Cl)cc3c21
inactive: [6] -44%
active: [1] 72.9% | [2] 78.8% | [3] 76.3% | [4] 81.2% | [5] 84.3%

CCNC(=O)NS(=O)(=O)c1ccc(Sc2ccc(C)cc2)nc1
inactive: [1] -11.2% | [2] -7.3% | [3] -1.1% | [4] -20.5% | [5] 7.2% | [6] 0.7%

CC(=O)Nc1cc(OC(C)=O)c(OC(C)=O)c2ccccc12
inactive: [1] -7.45% | [2] -6.9% | [3] -0.6% | [4] -1.55% | [5] -33.1% | [6] 1.1%

Cn1ncc(=O)[nH]c1=O
inactive: [1] -15.2% | [2] -5.2% | [3] -23.4% | [4] 10.1% | [5] -9.85% | [6] -10.3%

CCN(CC)CC1(CC)COC(c2ccccc2)(c2ccccc2)OC1
inactive: [1] -3.3% | [2] -21.4% | [3] -18.6% | [4] -26.3% | [5] -14.2% | [6] -34.5%

CC(=O)c1cccc(C(C)=O)c1N=Cc1ccc(Cl)cc1
inactive: [1] -30.3% | [2] -27.9% | [3] -26.4% | [4] -11.8% | [5] -18.1% | [6] -18.9%

Cc1nc2sc(CCl)nn2c(=O)c1Cl
inactive: [1] 16.1% | [2] 34% | [3] 14.6% | [4] 17.9% | [5] 21.2% | [6] 10.8%

O=C(CC(CC(=O)Oc1c(Br)cc(Br)cc1C(=O)O)C(=O)Oc1c(Br)cc(Br)cc1C(=O)O)Oc1c(Br)cc(Br)cc1C(=O)O
inactive: [1] -17.4% | [2] -23.4% | [3] -10% | [4] 8.7% | [5] -24% | [6] -5.6%

COc1ccc(Nc2ccnc3cc(Cl)ccc23)cc1CCN
inactive: [1] 4.65% | [2] 8.85% | [3] 24% | [4] 10.6% | [5] -5.9% | [6] -5.8%

CCC(=O)Nc1cc(C)ccc1Cl
inactive: [1] -3.95% | [2] -7.9% | [3] 3.2% | [4] -52.9% | [5] 5.9% | [6] -0.6%

COc1ccc2cccc(C(=O)O)c2c1
inactive: [1] 1.3% | [2] -10.3% | [3] -6.5% | [4] 3.35% | [5] -15.6% | [6] -21.6%

CC1CCC(O)C(C(O)CC2CC(=O)NC(=O)C2)C1 (stereo not drawn)
inactive: [1] 23.3% | [2] -3.3% | [3] 5.4% | [4] -21.7% | [5] 4% | [6] 3.45%

COC(=O)/N=c1\cc(N2CC=CCC2)nc(N)n1O
inactive: [1] -5.85% | [2] -10.7% | [3] -21.2% | [4] 18.9% | [5] -10.8% | [6] 5.4%

[O-][n+]1ccc(Cl)cc1
inactive: [1] -4.15% | [2] -14.8% | [3] -19% | [4] -15.2% | [5] -10.1% | [6] -9.35%

O=Cc1c(Cl)c(Cl)c(Cl)c(Cl)c1Cl
inactive: [1] -2.3% | [2] 6.3% | [3] 16.9% | [4] -39.6% | [5] 4.6% | [6] 51.1%

COc1ccc2c(c1)s/c(=N/N)n2CCCS(=O)(=O)O
inactive: [1] 5.5% | [2] -1.75% | [3] 20.9% | [4] 23.1% | [5] 5.4% | [6] 12.2%

Cn1c(=O)c2c(nc(N/N=C/c3ccccc3C(=O)O)n2C)n(C)c1=O
inactive: [1] -14.2% | [2] -3.15% | [3] -7.9% | [4] 12.3% | [5] -66.5% | [6] -15.3%

Cc1ccc(C(=O)/C(C#N)=C/Nc2c(C)n(C)n(-c3ccccc3)c2=O)cc1
inactive: [1] 17% | [2] 23.6% | [3] 20.1% | [4] 12.8% | [5] 19.5% | [6] 26.5%

O=C1CSC(c2ccc(Cl)c(Cl)c2)N1c1nncs1 (stereo not drawn)
inactive: [1] -18.7% | [2] 11.8% | [3] 17.1% | [4] 10.4% | [5] 14.7% | [6] 23.4%

CCCCCCn1c(=O)c(N(C)C)c(C)n(C)c1=O
inactive: [1] -36.1% | [2] -3.5% | [3] -9.05% | [4] 46% | [5] 17.7% | [6] -23.4%

Cc1ccc2nc(N=C(N)N)[nH]c2c1
inactive: [1] -16.5% | [2] -33.1% | [3] 2.75% | [4] 1.1% | [5] -14.3% | [6] -12.6%

O=C1Oc2ccccc2C(=O)C1=S1CCCC1
inactive: [1] 6.9% | [2] 12.1% | [3] 9.3% | [4] 18.6% | [5] 9.05% | [6] 14.6%

CC1(C)CC(=O)C(C=NC(=O)c2ccncc2)=C(O)C1
inactive: [1] -25.1% | [2] 19.7% | [3] -3.55% | [4] -3.8% | [5] 14.9% | [6] -40.4%

COc1cc(/C=C(\C#N)c2ccccn2)cc(Br)c1O
inactive: [1] -7.35% | [2] 5.15% | [3] -3.9% | [4] 17.2% | [5] 25.8% | [6] -21.6%
